# DT40 TDP1 CPT: qHTS for Inhibitors of human tyrosyl-DNA phosphodiesterase 1 (TDP1): qHTS in cells in presence of CPT. 420,000 compounds, 12% hits. Potency, µM (highest dose often 46.2 µM), hits mostly inhibitors. chicken DT40 Tdp1-/-;hTDP1 cells + 20 nM CPT, ATP luminescence, 48 h; also: nearly all actives have a fitted effect of over 55% in size
#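 Chicken DT40 Tdp1-/- cells complemented with human TDP1, 400 cells/well, exposed to compounds plus 20 nM camptothecin for at least 48 h at 37 C; viability read as ATP content by CellTiter-Glo luminescence.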
# HT1080 IDH1KD tx: qHTS for induction of synthetic lethality in tumor cells producing 2HG: qHTS for the HT-1080-IDH1KD cell line; AID 686971, 2013; Potency, µM (top dose mostly 46.1 µM), usual class: cytotoxic; HT-1080 IDH1 knockdown viability, ATP luminescence, 48 h; 360,000 compounds, 2% hits
#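 Using the IDH1-knockdown HT-1080 line run in the same batch and compound series as the NT line, viability after 48 h at 37 °C was determined by CellTiter-Glo luminescence and expressed as % activity.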
# 12-LOX inh: Primary qHTS assay for inhibitors of human arachidonate 12S-lipoxygenase (ALOX12): Round 2 | 580,000 compounds, 1.1% hits | Potency, µM (series often up to 108 µM), hits mostly inhibitors | purified 12hLO, xylenol orange hydroperoxide absorbance | Polyunsaturated fatty acid lipoxygenase ALOX12 (Homo sapiens), P18054
# Target sequence (P18054 whole entry, looked up): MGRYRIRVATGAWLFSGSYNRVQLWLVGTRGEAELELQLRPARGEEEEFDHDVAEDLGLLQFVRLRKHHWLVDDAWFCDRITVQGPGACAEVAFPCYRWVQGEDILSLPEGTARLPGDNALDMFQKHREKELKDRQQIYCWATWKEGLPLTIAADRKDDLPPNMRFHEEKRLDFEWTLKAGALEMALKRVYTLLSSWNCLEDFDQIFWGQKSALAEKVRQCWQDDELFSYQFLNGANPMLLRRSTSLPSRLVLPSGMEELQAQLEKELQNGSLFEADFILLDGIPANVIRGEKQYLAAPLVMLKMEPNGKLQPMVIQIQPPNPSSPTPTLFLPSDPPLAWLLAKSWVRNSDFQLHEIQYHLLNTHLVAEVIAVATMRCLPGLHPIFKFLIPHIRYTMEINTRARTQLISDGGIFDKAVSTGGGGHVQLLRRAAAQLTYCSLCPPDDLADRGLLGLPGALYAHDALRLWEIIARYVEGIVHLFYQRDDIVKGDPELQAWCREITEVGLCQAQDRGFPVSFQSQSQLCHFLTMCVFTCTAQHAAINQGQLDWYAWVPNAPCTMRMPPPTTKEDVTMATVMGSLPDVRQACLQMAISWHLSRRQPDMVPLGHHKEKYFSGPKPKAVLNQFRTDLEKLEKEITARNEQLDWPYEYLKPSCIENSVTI
#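 Purified human 12hLO (150 nM final) in 25 mM Hepes, 0.01% Triton X-100, pH 7.0 was preincubated 15 min at room temperature with compound. Then 40 uM arachidonic acid was added, 30 min. Hydroperoxide was read by Fe-XO absorbance ratio 573/405 nm.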
# TDP1 cell noCPT: qHTS for Inhibitors of human tyrosyl-DNA phosphodiesterase 1 (TDP1): qHTS in cells in absence of CPT. DT40 Tdp1-/- hTDP1 cells, no CPT, ATP luminescence, 48 h. AID 686978, 2013. 420,000 compounds, 15% hits. Potency, µM (titrated, usually from 46.2 µM), most hits filed as inhibitors; also: nearly all actives have a fitted effect of over 55% in size
#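 Stably hTDP1-transfected Tdp1-null chicken DT40 cells were treated with library compounds minus camptothecin and grown for at least 48 hr at 37 °C, after which cellular ATP was quantified by luminescence.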
# IL-1B inflam inh: qHTS for Inhibitors of Inflammasome Signaling: IL-1-beta AlphaLISA Primary Screen. THP-1 LPS/ATP IL-1B secretion, AlphaLISA, 16 h; hits give low values. activity change, % at 57.5 µM. 360,000 compounds, 4.7% hits; in the data active = activity change below about -50%; inconclusive = mostly about -30% to -49%
#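 Secreted IL-1B measured by AlphaLISA bead assay after 16 h compound exposure of THP-1 cells; compounds (final up to 57.5 uM) added 1 h before LPS (250 ng/mL) and ATP (1.25 mM) stimulation; lower signal means less secretion.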
# HT1080-NT tox: qHTS for induction of synthetic lethality in tumor cells producing 2HG: qHTS for the HT-1080-NT fibrosarcoma cell line. 360,000 compounds, 1.6% hits. Potency, µM (doses to about 46.1 µM), actives largely listed as cytotoxic. HT-1080-NT fibrosarcoma viability, CellTiter-Glo ATP luminescence, 48 h;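 also: NT is the 2HG producing partner of a matched IDH1 knockdown line; nearly all actives have a fitted effect of over 55% in size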
#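 Read-out is CellTiter-Glo luminescence after 10 minutes at room temperature, following 48 hours' compound treatment of HT-1080-NT cells (750 cells/well, RPMI, 5% FBS, 37 degrees C).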
# Hits are given with their value; n = inactive; u = inconclusive; x = not tested or not shown. This is one part of a sample in which hits are shown more often than they occur. Unless noted, calls follow the shape of the dose curve; as a rule, active = well fitted curve in the direction sought with a large enough effect; inconclusive = small, poorly fitted or top-dose-only effect, or another doubt; inactive = no such curve, though single readings can be large; an effect the other way counts as inactive or inconclusive.
SMILES,DT40 TDP1 CPT,HT1080 IDH1KD tx,12-LOX inh,TDP1 cell noCPT,IL-1B inflam inh,HT1080-NT tox
C[C@H](NC(=O)c1ccc2nc(-n3cccc3)sc2c1)C(=O)NCc1ccco1,x,x,n,x,x,x
O=c1c2ccccc2nc(N2CCN(c3cccc(Cl)c3)CC2)n1-c1ccccc1,3.66µM,x,n,2.91µM,x,x
COC(=O)c1cc(S(=O)(=O)Nc2ccc(F)cc2C)c[nH]1,x,x,n,x,x,x
O=S(=O)(/N=C(/Nc1cccc2ccccc12)c1ccccc1)c1cccs1,n,n,n,u,n,n
CCNC(=S)N(Cc1cccs1)Cc1cc2cc(OCC)ccc2[nH]c1=O,u,n,n,16µM,n,n
Cc1ccc(N2CC(C)Cn3c2nc2c3c(=O)n(CC(=O)OCc3ccccc3)c(=O)n2C)cc1C (stereo unspecified),11µM,n,n,18µM,n,n
CC(=O)Nc1cccc(-c2ccnc3c2CC(C)(C(=O)NCc2cccs2)O3)c1 (stereo unspecified),u,1.6µM,n,4.1µM,n,u
Cc1nc(-c2ccc(S(=O)(=O)NCc3ccccn3)s2)cs1,n,n,n,u,n,n
CCOC(=O)c1c(NC(=O)CSc2ncnc3ccccc23)sc(C)c1C,u,n,n,15µM,n,n
CCN(CC)S(=O)(=O)c1ccc(NC2c3ccccc3C(=O)N2Cc2ccc3c(c2)OCO3)cc1 (stereo unspecified),16µM,n,n,u,n,n
CCCN1CCC(N2CCN(c3cccc(C(F)(F)F)c3)CC2)CC1,23µM,n,n,21µM,n,u
CCOC(=O)c1nc(C)n(-c2cc(Cl)ccc2Cl)n1,n,n,n,n,n,n
CC(=O)N1c2c(cc(Br)cc2S(=O)(=O)N2CCN(c3ccccc3F)CC2)CC1C (stereo unspecified),n,n,n,u,n,n
S=C(Nc1ccccc1)N1CCC(C2CCN(C(=S)Nc3ccccc3)CC2)CC1,n,n,x,n,n,n
Cc1cc(C(=O)CSc2nnc(-c3ccco3)o2)c(C)n1Cc1ccco1,21µM,n,n,23µM,n,n
O=C(Cc1ccccc1)N1CCC2(CC1)CN(c1ncccn1)CC2CO (stereo unspecified),x,x,n,x,x,x
CSc1ncnc2c1ncn2CCCN1CCN(c2ccccn2)CC1,u,n,n,16µM,n,n
O=C(/C=C/c1cccs1)c1cc(Br)ccc1OC(=O)N1CCOCC1,u,u,n,u,-98,21µM
CS(=O)(=O)c1ccc(S(=O)CC(=O)Oc2ccc(Cl)cc2)c([N+](=O)[O-])c1 (stereo unspecified),1.2µM,18µM,x,0.58µM,-99,23µM
Cn1cc(-c2ccc([S+](C)(=O)[O-])cc2)c2nc(CNc3ccccc3)cn2c1=O,x,x,n,x,x,x
O=C(CCC1N=C2c3ccccc3N=C(SCc3cccc(F)c3)N2C1=O)NCc1ccc(F)cc1 (stereo unspecified),u,x,n,18.4µM,x,x
CC(C)c1nc(NCc2ccccc2Cn2cccn2)c2cnn(C)c2n1,x,x,n,x,x,x
N#CCCN(NC1=NS(=O)(=O)c2ccccc21)C(=O)c1ccccc1Br,n,n,x,n,n,n
COc1ccc2cc(CN(C)C(C)C(=O)Nc3cc(C)ccc3C)ccc2c1 (stereo unspecified),x,x,n,x,x,x
CCC(C)NC(=O)CCc1c(C)nc2c(c(C)nn2-c2ccccc2)c1C (stereo unspecified),10µM,n,n,23µM,n,n
CC(NC(=O)CCSc1ccc(F)c(F)c1)c1ccccc1 (stereo unspecified),x,x,n,x,x,x
CC1=C(C(=O)OCc2ccc(C)cc2)C(c2ccccc2F)CC(=O)N1 (stereo unspecified),u,x,n,u,x,x

# High-throughput results deposited in PubChem BioAssay by National Center for Advancing Translational Sciences (NCATS).
